# Results reported in the supplement of paper PMC10849652.
# Targets with a hit are over-represented here; the source holds about 8,800 in all. About 0.5% of all pairs of compound and target were hits. Unmarked numbers belong to inactive results.
# Columns and labels:
# Test in all cases: log2 fold change, soluble protein after heating vs DMSO (PISA); higher = thermal stabilisation; K562 lysate, 10 uM; active = over 0.2 and 3.5 SD of the protein, either way, in both replicates (recomputed)
# vemurafenib = compound: CCCS(=O)(=O)Nc1ccc(F)c(C(=O)c2c[nH]c3ncc(-c4ccc(Cl)cc4)cc23)c1F [vemurafenib]
# Method in brief: (§1)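 Following dounce homogenisation of K562 pellets in PBS pH 7.4 with 1 mM MgCl2, crude extract at 1 mg/mL protein was incubated for 30 min with 10 μM compound. Aliquots were then heated for 3 min over 48°C-58°C and pooled, NP-40 was added to 0.5% at 4°C, and soluble protein was recovered as the supernatant at 21,000xg for 90 min. Channel-sum-equalised TMTpro 16plex LC-MS/MS quantified this protein. Each value, from duplicates, is a log-two fold change in thermal stability relative to solvent controls.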
# [1] = compound: CCCS(=O)(=O)Nc1ccc(F)c(C(=O)c2c[nH]c3ncc(Cl)cc23)c1F
# Method in brief: as §1
# barasertib = compound: CCN(CCCOc1ccc2c(Nc3cc(CC(=O)Nc4cccc(F)c4)[nH]n3)ncnc2c1)CCOP(=O)(O)O [barasertib]
# Method in brief: as §1
# [2] = compound: CC[C@@H]1C(=O)N(C)c2cnc(Nc3ccc(C(=O)NC4CCN(C)CC4)cc3OC)nc2N1C1CCCC1
# Method in brief: as §1
# volasertib = compound: CC[C@@H]1C(=O)N(C)c2cnc(Nc3ccc(C(=O)N[C@H]4CC[C@H](N5CCN(CC6CC6)CC5)CC4)cc3OC)nc2N1C(C)C [volasertib]
# Method in brief: as §1
# [3] = compound: CCn1c(C(=O)N(C2CC2)C2CC2)cc2c3c(ncn3C)c(Nc3cc(C)n(C)n3)nc21
# Method in brief: as §1
# [4] = compound: CCn1cc(-c2ccnc3[nH]c(-c4cccc(CN(C)C)c4)cc23)c(-c2ccc(NC(=O)N(C)C)cc2)n1
# Method in brief: as §1
# [5] = compound: CN1CCC(CNc2ccc3ncc(-c4cccc(OC(F)(F)F)c4)n3n2)CC1
# Method in brief: as §1
# saracatinib = compound: CN1CCN(CCOc2cc(OC3CCOCC3)c3c(Nc4c(Cl)ccc5c4OCO5)ncnc3c2)CC1 [saracatinib]
# Method in brief: as §1
# sotrastaurin = compound: CN1CCN(c2nc(C3=C(c4c[nH]c5ccccc45)C(=O)NC3=O)c3ccccc3n2)CC1 [sotrastaurin]
# Method in brief: as §1
# alvocidib = compound: CN1CC[C@H](c2c(O)cc(O)c3c(=O)cc(-c4ccccc4Cl)oc23)[C@H](O)C1 [alvocidib]
# Method in brief: as §1
# Tubastatin A = compound: CN1CCc2c(c3ccccc3n2Cc2ccc(C(=O)NO)cc2)C1 [Tubastatin A]
# Method in brief: as §1
# [6] = compound: CNC(=O)C1=CC=CC=C1NC2=NC(=NC=C2Cl)NC3=C(C=C(C=C3)N4CCOCC4)OC
# Method in brief: as §1
# defactinib = compound: CNC(=O)c1ccc(Nc2ncc(C(F)(F)F)c(NCc3nccnc3N(C)S(C)(=O)=O)n2)cc1 [defactinib]
# Method in brief: as §1
# [7] = compound: CNc1nc(-c2ccc3c(N)n[nH]c3c2)cc(N2C[C@@H](C(=O)NC3CCCCC3)CC[C@H]2C)n1
# Method in brief: as §1
# encorafenib = compound: COC(=O)N[C@@H](C)CNc1nccc(-c2cn(C(C)C)nc2-c2cc(Cl)cc(NS(C)(=O)=O)c2F)n1 [encorafenib]
# Method in brief: as §1
# [8] = compound: COC(=O)[C@H](CCSC)NC(=O)C1=C(C=C(C=C1)NC[C@H](CS)N)C2=CC=CC=C2
# Method in brief: as §1
# alisertib = compound: COc1cc(Nc2ncc3c(n2)-c2ccc(Cl)cc2C(c2c(F)cccc2OC)=NC3)ccc1C(=O)O [alisertib]
# Method in brief: as §1
# [9] = compound: COc1cc2nc(-c3cc(F)ccc3O)nc(N[C@@H]3CNC[C@H]3C(C)(C)O)c2cc1OC
# Method in brief: as §1
# gefitinib = compound: COc1cc2ncnc(Nc3ccc(F)c(Cl)c3)c2cc1OCCCN1CCOCC1 [gefitinib]
# Method in brief: as §1
# UniProt P49643, sequence (P49643 whole entry, looked up): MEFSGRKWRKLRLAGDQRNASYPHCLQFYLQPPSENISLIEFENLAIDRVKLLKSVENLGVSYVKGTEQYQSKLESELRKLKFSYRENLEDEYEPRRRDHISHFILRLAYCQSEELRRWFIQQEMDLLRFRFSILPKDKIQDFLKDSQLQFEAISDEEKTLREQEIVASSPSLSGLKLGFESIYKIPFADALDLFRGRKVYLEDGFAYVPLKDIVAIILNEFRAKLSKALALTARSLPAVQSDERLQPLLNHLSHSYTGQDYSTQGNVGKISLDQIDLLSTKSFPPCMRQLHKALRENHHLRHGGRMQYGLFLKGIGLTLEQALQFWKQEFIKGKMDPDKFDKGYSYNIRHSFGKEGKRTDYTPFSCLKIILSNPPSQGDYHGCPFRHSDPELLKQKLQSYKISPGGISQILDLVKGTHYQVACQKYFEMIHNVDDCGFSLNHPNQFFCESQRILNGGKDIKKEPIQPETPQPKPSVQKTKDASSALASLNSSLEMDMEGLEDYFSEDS
# UniProt Q13356, sequence (Q13356 whole entry, looked up): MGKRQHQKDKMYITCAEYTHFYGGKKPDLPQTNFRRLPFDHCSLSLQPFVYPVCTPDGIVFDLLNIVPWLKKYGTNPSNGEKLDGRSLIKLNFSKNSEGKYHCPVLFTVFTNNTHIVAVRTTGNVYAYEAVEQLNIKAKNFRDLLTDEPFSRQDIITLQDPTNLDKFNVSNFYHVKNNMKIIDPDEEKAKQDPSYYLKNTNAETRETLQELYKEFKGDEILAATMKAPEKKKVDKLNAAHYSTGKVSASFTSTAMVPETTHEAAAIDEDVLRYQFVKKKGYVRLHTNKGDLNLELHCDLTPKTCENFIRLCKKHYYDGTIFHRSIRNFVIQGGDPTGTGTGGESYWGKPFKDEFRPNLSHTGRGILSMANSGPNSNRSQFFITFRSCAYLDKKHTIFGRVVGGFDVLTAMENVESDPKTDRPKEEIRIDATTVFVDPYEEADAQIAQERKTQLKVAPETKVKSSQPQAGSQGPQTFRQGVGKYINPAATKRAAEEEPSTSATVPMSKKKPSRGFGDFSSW
# UniProt Q9H0N5, sequence (Q9H0N5 whole entry, looked up): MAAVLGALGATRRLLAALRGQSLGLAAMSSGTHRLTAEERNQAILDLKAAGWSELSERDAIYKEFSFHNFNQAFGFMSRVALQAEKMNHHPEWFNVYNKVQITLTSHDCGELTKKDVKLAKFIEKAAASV
# UniProt O43663, sequence (O43663 whole entry, looked up): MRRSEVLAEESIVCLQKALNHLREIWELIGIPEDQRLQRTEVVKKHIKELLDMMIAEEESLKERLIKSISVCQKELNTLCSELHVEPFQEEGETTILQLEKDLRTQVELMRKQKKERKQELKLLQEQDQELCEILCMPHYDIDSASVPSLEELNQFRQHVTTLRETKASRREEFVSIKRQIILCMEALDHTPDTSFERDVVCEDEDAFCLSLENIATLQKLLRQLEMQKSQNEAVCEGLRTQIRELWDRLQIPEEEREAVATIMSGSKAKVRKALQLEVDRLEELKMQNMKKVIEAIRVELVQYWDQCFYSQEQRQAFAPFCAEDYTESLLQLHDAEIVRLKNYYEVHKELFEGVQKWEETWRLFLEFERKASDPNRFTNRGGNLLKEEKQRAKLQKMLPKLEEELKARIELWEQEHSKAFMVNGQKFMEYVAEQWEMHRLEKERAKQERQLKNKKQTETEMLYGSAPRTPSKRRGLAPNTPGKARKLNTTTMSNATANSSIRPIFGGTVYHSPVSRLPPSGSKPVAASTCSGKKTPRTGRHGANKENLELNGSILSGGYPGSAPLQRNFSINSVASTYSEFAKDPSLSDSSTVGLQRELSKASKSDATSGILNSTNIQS
# UniProt P05771, sequence (P05771 whole entry, looked up): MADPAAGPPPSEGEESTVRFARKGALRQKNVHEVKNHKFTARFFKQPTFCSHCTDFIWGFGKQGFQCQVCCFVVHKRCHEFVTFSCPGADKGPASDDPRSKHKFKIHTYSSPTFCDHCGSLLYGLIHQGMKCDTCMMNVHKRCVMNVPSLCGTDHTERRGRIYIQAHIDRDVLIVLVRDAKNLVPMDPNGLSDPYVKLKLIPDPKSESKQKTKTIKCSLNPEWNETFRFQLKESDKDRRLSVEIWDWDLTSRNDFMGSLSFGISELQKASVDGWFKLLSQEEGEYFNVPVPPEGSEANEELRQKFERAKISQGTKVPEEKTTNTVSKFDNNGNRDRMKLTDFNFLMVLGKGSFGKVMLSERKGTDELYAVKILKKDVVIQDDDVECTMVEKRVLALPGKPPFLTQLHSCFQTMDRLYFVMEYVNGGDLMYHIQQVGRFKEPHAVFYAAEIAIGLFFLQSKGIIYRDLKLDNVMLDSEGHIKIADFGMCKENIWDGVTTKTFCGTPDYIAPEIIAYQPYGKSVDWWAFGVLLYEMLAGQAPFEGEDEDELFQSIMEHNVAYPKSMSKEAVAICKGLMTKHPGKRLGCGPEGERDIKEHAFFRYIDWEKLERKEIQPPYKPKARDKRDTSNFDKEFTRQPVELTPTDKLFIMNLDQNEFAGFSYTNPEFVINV
# UniProt Q9UNP9, sequence (Q9UNP9 whole entry, looked up): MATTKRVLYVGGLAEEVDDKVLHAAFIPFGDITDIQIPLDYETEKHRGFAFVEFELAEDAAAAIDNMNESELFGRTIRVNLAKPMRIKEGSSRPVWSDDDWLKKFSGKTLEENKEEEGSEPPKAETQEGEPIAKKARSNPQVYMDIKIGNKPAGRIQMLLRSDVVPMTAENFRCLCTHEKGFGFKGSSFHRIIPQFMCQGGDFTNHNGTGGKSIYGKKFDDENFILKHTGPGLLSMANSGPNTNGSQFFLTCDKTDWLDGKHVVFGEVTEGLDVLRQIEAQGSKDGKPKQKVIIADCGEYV
# UniProt Q03393, sequence (Q03393 whole entry, looked up): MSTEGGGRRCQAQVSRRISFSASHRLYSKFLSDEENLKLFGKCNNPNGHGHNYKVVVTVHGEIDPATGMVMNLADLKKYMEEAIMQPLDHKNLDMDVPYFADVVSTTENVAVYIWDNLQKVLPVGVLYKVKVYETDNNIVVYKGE
# UniProt O94913, sequence (O94913 whole entry, looked up): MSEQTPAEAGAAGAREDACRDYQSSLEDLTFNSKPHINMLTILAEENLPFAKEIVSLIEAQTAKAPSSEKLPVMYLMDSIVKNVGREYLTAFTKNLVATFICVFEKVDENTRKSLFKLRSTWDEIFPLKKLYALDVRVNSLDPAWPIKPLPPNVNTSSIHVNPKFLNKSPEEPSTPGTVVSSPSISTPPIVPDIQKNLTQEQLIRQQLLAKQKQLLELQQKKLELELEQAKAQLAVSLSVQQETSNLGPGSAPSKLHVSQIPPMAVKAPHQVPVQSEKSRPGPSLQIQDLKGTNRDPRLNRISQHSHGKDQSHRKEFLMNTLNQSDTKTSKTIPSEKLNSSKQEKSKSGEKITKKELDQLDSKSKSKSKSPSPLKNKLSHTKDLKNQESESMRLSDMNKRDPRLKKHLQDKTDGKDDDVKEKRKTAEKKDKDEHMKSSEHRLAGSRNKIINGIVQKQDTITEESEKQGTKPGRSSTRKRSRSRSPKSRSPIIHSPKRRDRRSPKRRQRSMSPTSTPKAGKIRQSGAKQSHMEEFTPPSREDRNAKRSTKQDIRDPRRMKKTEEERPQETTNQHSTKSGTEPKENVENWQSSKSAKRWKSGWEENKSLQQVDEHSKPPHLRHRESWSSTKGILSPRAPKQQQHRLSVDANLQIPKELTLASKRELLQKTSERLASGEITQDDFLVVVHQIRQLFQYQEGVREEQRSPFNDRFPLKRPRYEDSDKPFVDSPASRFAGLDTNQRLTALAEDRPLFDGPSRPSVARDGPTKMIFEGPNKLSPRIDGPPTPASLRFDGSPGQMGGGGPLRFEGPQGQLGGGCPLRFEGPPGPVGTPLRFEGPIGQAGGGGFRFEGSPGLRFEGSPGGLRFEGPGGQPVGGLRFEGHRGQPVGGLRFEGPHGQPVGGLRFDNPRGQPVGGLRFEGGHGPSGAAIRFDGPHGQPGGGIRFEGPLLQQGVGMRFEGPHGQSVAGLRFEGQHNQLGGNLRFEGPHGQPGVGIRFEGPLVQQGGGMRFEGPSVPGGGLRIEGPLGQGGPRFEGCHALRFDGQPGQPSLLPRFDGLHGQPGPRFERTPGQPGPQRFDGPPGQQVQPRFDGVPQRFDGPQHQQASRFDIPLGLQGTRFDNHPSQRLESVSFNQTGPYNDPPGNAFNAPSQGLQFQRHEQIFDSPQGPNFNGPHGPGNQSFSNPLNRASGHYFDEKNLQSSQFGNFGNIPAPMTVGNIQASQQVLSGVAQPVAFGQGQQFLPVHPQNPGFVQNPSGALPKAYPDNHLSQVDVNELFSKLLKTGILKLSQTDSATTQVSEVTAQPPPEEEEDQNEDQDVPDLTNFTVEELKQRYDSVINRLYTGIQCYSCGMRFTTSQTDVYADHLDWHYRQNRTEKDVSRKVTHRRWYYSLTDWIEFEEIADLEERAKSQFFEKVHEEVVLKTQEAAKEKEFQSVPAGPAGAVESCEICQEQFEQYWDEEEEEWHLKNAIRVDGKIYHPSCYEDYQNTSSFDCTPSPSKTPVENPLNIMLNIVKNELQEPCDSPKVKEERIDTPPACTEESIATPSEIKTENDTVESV
# UniProt P57721, sequence (P57721 whole entry, looked up): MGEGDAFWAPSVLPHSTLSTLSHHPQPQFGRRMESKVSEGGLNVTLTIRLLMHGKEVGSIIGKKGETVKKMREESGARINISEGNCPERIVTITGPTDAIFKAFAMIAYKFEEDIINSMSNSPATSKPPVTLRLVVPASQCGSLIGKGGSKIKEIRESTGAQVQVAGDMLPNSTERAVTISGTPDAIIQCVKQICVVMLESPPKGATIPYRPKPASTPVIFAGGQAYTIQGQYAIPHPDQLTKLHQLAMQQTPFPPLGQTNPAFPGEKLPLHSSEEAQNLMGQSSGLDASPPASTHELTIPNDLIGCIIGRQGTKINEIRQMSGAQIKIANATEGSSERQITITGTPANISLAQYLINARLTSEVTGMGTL
# UniProt Q9H2H8, sequence (Q9H2H8 whole entry, looked up): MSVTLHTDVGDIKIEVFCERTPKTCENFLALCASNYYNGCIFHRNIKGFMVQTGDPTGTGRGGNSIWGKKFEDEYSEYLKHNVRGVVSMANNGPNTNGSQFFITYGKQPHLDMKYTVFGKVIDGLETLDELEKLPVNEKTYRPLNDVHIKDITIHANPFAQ
Target,log2 fold change (vemurafenib),log2 fold change [1],log2 fold change (barasertib),log2 fold change [2],log2 fold change (volasertib),log2 fold change [3],log2 fold change [4],log2 fold change [5],log2 fold change (saracatinib),log2 fold change (sotrastaurin),log2 fold change (alvocidib),log2 fold change (Tubastatin A),log2 fold change [6],log2 fold change (defactinib),log2 fold change [7],log2 fold change (encorafenib),log2 fold change [8],log2 fold change (alisertib),log2 fold change [9],log2 fold change (gefitinib)
PRKCB isoform 2 (UniProt P05771),0.045,-0.024,-0.017,-0.01,-0.062,0.002,0.073,-0.077,-0.023,0.505 (active),-0.004,0.054,-0.029,-0.019,0.03,0.057,-0.203,0.039,0.148,0.008
PRC1 (UniProt O43663),0.048,0.03,0.063,-0.057,-0.028,0,-0.004,-0.094,0.025,0.005,0.002,-0.157,0.043,-0.012,0.012,0.031,0.255 (active),0.045,-0.032,0.049
PWP1 (UniProt Q13610),-0.09,0.019,0.012,-0.032,-0.004,-0.023,0.62 (active),-0.039,0.01,-0.021,0.063,-0.017,-0.012,0.002,-0.046,0.046,-0.013,-0.014,0.008,-0.017
PPIL3 (UniProt Q9H2H8),0.048,-0.017,0.099,-0.004,-0.007,0.027,0.067,0.021,0.004,-0.03,-0.105,-0.044,0,-0.115,0.012,0.011,0.008,-0.033,0.018,-0.02
PRKAB2 (UniProt O43741),0.022,0.104,-0.081,0,-0.05,-0.094,-0.85 (active),0.303,0.029,0.026,-0.122,-0.016,0.286,0.057,0.062,-0.04,-0.09,-0.062,0.058,-0.126
PTS (UniProt Q03393),0.33 (active),0.044,0.051,0.054,0.014,0.02,-0.045,0.01,0.104,0.057,-0.055,-0.007,0.043,-0.059,0.015,0.1,-0.022,-0.009,0.016,0.121
PRIM2 (UniProt P49643),0.025,0.04,-0.005,-0.034,-0.048,0.019,-0.027,-0.046,-0.03,0.02,-0.008,-0.138,0.033,-0.01,0.009,-0.002,0.035,-0.017,-0.009,0.01
PCBP3 (UniProt P57721),0.021,-0.007,-0.007,-0.003,0.006,-0.011,-0.062,0.032,0.014,-0.047,-0.015,0.005,0.022,-0.039,0.042,-0.006,-0.023,0.019,0.015,-0.023
PPIL2 (UniProt Q13356),0.012,0.015,0.035,-0.013,-0.06,0,-0.023,0.016,-0.032,0.024,-0.006,-0.1,-0.006,-0.024,0.056,-0.004,0.036,-0.018,0.027,0.005
PCF11 (UniProt O94913),0.042,0.012,0.015,0.02,-0.029,-0.045,0.081,-0.018,-0.003,0.006,-0.018,-0.12,0.002,0.041,0.078,0.036,-0.021,0.009,0.042,0.002
PPIE (UniProt Q9UNP9),0.026,-0.043,-0.042,0.044,0.018,-0.003,-0.25 (active),0.143,-0.01,0.067,-0.131,0.025,-0.047,-0.018,0.023,-0.025,-0.041,-0.036,0.005,0.034
PTPN23 (UniProt Q9H3S7),-0.008,0,0.003,-0.006,-0.042,0.026,-0.017,0.007,0.008,-0.001,-0.004,-0.035,-0.03,-0.018,0.016,0.031,-0.018,0.012,-0.017,0.005
PCBD2 (UniProt Q9H0N5),0.004,-0.017,0.013,0.018,0.016,0.031,-0.237,0.11,-0.05,0.055,-0.124,0.012,0.01,-0.045,-0.059,-0.008,-0.039,0.058,0.031,0.071
PFDN2 (UniProt Q9UHV9),-0.049,0,0.064,-0.022,0.029,0.082,0.471 (active),-0.049,0.009,0.039,0.063,0.01,-0.035,0.026,-0.012,0.05,-0.025,0.033,0.007,0.012
PTPN6 isoform 4 (UniProt P29350),0.02,-0.089,0.081,-0.487 (active),0.014,0.026,-0.038,-0.024,-0.046,0.006,-0.12,-0.185,0.037,-0.015,-0.008,0.028,0.261,-0.218,-0.034,0.045
PIK3R2 (UniProt O00459),-0.032,0,-0.002,0.128,-0.003,0.071,-0.018,0.289,-0.014,0.091,0.023,-0.086,0.027,0.017,-0.009,0.009,-0.225,0.008,0.02,-0.052
